The values below come from PubChem BioAssay (Tox21).

“And” between values parts separate entries of the source, which are not always exact repeats. Identical values can stand only once. Unmarked numbers belong to inactive results. Inconclusive results are not listed. The source made the active and inactive calls. Unless noted, calls follow the shape of the dose curve; as a rule, active = well fitted curve in the direction sought with a large enough effect in the repeat runs; inconclusive = weak or mixed curves; inactive = no such curve, though single readings can be large; an effect the other way counts as inactive or inconclusive.

Experiment [1] in a line: qHTS assay to identify small molecule agonists of the estrogen receptor alpha (ER-alpha) signaling pathway in the presence of an antagonist - cell viability counter screen (AID 1259386).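 Also: cells exposed to compounds for 22 h at 37 °C before the viability read; nearly all actives have a fitted effect of over 30% in size.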 Also: potency is read from the fitted curve at half-maximal effect. In outline:
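ICI-182,780 at 10.0nM final accompanies the compound titration (15 concentrations, 22hr, 37C) on VM7Luc4E2 cells. The CellTiter-Fluor fluorescence readout runs in the same wells as the luciferase assay.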
A general note: In qHTS, concentration-response curves come from the screen itself.

The target in experiment [2] is Progesterone receptor (Homo sapiens) (UniProt P06401). Put plainly: qHTS assay to identify small molecule agonists of the progesterone receptor (PR) signaling pathway (AID 1346784; calls by dose curve; also: nearly all actives have a fitted effect of over 30% in size). In outline:
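Beta-lactamase reporter read-out: after 16 hr compound treatment at 37C and a further 2 hr at room temperature with LiveBLAzer B/G FRET substrate, fluorescence was measured in PR-UAS-bla HEK 293T cells grown in 2% charcoal-stripped serum.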

Experiment [3] in a line: qHTS assay to identify small molecule antagonists of the progesterone receptor (PR) signaling pathway - cell viability counter screen (AID 1346798). Also: series mostly up to about 92 µM; nearly all actives have a fitted effect of over 50% in size. In outline: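 HEK293T PR-UAS-bla, 2% charcoal-stripped FBS; 4 hr pre-plate; cpd + R5020, 16 h 37C; LiveBLAzer read first; then CellTiter-Glo 30 min RT, luminescence.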
Experiment [4] is described as follows: qHTS assay to identify small molecule agonists of the progesterone receptor (PR) signaling pathway - cell viability counter screen (AID 1346799; calls by dose curve; also: nearly all actives have a fitted effect of over 45% in size). In outline:
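Luminescence from CellTiter-Glo, added after the beta-lactamase FRET read in the same wells, gave cytotoxicity in PR-UAS-bla HEK293T cells treated with compounds for 16 hr at 37C.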

Experiment [5] in a line: qHTS assay to identify small molecule antagonists of the TGF-beta/Smad signaling pathway - cell viability counter screen (AID 1346824). Also: nearly all actives have a fitted effect of over 50% in size. In outline:
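SBE-bla HEK 293T cells, incubated overnight, then compound plus 0.25 ng/mL TGF-beta1 (stock added) for 5 hr at 37 C. Viability was read in the same wells by CellTiter-Glo luminescence after 30 min at room temperature.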

Experiment [6] can be described thus: qHTS assay to identify small molecule agonists of the TGF-beta/Smad signaling pathway - cell viability counter screen (AID 1346829). Also: top concentration of the series differs between compounds; nearly all actives have a fitted effect of over 45% in size. In outline:
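Here the cytotoxicity of library compounds is measured in SBE-bla HEK 293T cells treated for 5 hr, using CellTiter-Glo added to wells already read for the beta-lactamase reporter.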

Experiment [7] in a line: qHTS assay to identify small molecule agonists of the TGF-beta/Smad signaling pathway (AID 1346859; active = well fitted activation curve with a large enough effect in the signal ratio in the repeat runs, not every such curve was filed as active; the % refers to the signal ratio; also: series mostly up to about 77 µM). In outline: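 SBE-bla HEK 293T, 4,000 cells/well, plated o/n; cpd in DMSO, 5 hr, 37 C/5% CO2; B/G FRET substrate 2 hr RT; ex 405, em 460/530 nm.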
The nature of experiment [8]: Human pregnane X receptor (PXR) small molecule agonists, qHTS cell viability counter screen (AID 1346977). Also: nearly all actives have a fitted effect of over 50% in size. In outline: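 PXR-Luc HepG2, 2,000 cells/well, 5% charcoal-stripped FBS; 5hr settle; cpd 24hr, 37C/5% CO2; CellTiter-Fluor at 23hr, read 1hr later (fluorescence).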
The nature of experiment [9]: Caspase-3/7 induction in HepG2 cells by small molecules, qHTS assay (AID 1346978). Also: nearly all actives have a fitted effect of over 15% in size. In outline:
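Wild-type HepG2 cells, 2,000/well, settled 5 hr at 37 C and 5% CO2, then compound-treated for 17 hr; caspase-3/7 activity read by luminescent Caspase-Glo 3/7 after 30 min at room temperature.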

Experiment [10] can be described thus: Caspase-3/7 induction in CHO-K1 cells by small molecules, qHTS cell viability counter screen (AID 1346979). Also: nearly all actives have a fitted effect of over 35% in size. Also: potency is read from the fitted curve at half-maximal effect. In outline:
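Cells (CHO-K1, wild type) are plated at 1,500 per well and incubated 5hr. Test compounds in DMSO are then pinned in, followed by 16hr at 37C and 5% CO2. Viability is read by CellTiter-Fluor fluorescence after 1hr.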

The nature of experiment [11]: Caspase-3/7 induction in CHO-K1 cells by small molecules, qHTS assay (AID 1346980). Also: nearly all actives have a fitted effect of over 15% in size. In outline:
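Wild-type CHO-K1 cells exposed to compounds for 17hr at 37 C, 5% CO2. Caspase-3/7 activity then measured by Caspase-Glo 3/7 luminescence after 30min at room temperature.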

Experiment [12] in a line: Caspase-3/7 induction in HepG2 cells by small molecules, qHTS cell viability counter screen (AID 1346981). Also: nearly all actives have a fitted effect of over 30% in size. Also: potency is read from the fitted curve at half-maximal effect. In outline:
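Multiplexed with the caspase-3/7 assay: HepG2 cells, 16 hr compound treatment, CellTiter-Fluor viability detection by fluorescence.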

The target of experiment [13] is Thyrotropin-releasing hormone receptor (Homo sapiens) (UniProt P34981). Description: qHTS assay to identify small molecule antagonists of the thyrotropin-releasing hormone receptor (TRHR) signaling pathway (AID 1346877; active = well fitted inhibition curve with a large enough effect in the repeat runs, not every such curve was filed as active; also: series mostly up to about 51 µM). In outline:
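Screening used HEK293 cells engineered with TRHR, with a brief 5 min room-temperature compound exposure preceding addition of TRH to 1 nM. The read-out was kinetic calcium-dye fluorescence, concentration-response from 15 doses in triplicate.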

Experiment [14] has the same target. Put plainly: qHTS assay to identify small molecule agonists of the thyrotropin-releasing hormone receptor (TRHR) signaling pathway (AID 1346891; calls by dose curve; also: series mostly up to about 58 µM). In outline:
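Intracellular calcium rise, read as fluorescence every second for 3 min, served as the agonist signal in dye-loaded HEK293 cells expressing TRHR; each compound ran at 15 concentrations in triplicate.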

Experiment [15] concerns the target Nuclear receptor subfamily 1 group I member 2 (Homo sapiens) (UniProt O75469). Description: Human pregnane X receptor (PXR) small molecule agonists, qHTS assay (AID 1346982). Also: nearly all actives have a fitted effect of over 35% in size. Also: potency is read from the fitted curve at half-maximal effect. In outline: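 We seeded PXR-Luc HepG2 cells in assay medium containing 5% charcoal-stripped FBS, added compounds 5 hr later, incubated 24 hr, and read luminescence with ONE-Glo reagent.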

Experiment [16] has as its target Nuclear receptor subfamily 1 group I member 2 (Rattus norvegicus) (UniProt Q9R1A7). Description: Rat pregnane X receptor (rPXR) activation by small molecules, qHTS assay (AID 1346983). Also: nearly all actives have a fitted effect of over 20% in size. Conditions: rPXR luciferase reporter cells, One-Glo luminescence, 24 h; stronger effect = higher value. In outline:
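Cell-based rPXR activation assay: rPXR cells, 2,000 per well, rested 5hr at 37 C, then exposed to compounds in DMSO for 24 hr at 37 C. Luciferase activity read by One-Glo luminescence after 30 min at room temperature.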

Experiment [17] has as its target Nuclear receptor subfamily 1 group I member 2 (Homo sapiens) (UniProt O75469). Put plainly: CYP3A4 induction through human pregnane X receptor (PXR) by small molecules, qHTS assay (AID 1346984). Also: nearly all actives have a fitted effect of over 40% in size. In outline: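 qHTS, concentration-response format: HepG2 DPX-2 line, PXR/CYP3A4-luc. Exposure 24 h, 37C. Substrate Luciferin-IPA 3uM final, 3 h. Detection One-Glo, 30 min RT.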

Experiment [18] shares this target. Description: Human pregnane X receptor (PXR) activation by small molecules, qHTS assay (AID 1346985). Also: nearly all actives have a fitted effect of over 40% in size. In outline:
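DPX-2 cells (HepG2 co-transfected with a PXR response element and a CYP3A4-promoter luciferase construct) were seeded at 2,000 per well, rested 5 hr at 37C, then exposed to DMSO-dissolved compounds for 24 hr. Activation was read as luciferase luminescence.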

The target in experiment [19] is Acetylcholinesterase (Homo sapiens) (UniProt P22303). Put plainly: Acetylcholinesterase (AChE) small molecule antagonists: colormetric cell-based qHTS assay (AID 1347395; calls by dose curve; also: nearly all actives have a fitted effect of over 30% in size). In outline: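 Colorimetric read-out: DTNB detects thiocholine released when cellular AChE in SH-SY5Y cells hydrolyses acetylthiocholine. Cells attached overnight, received compound for 30 min at 37 C, then substrate mix for 90 min at 37 C.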

The target of experiment [20] is Progesterone receptor (Homo sapiens) (UniProt P06401). Put plainly: qHTS assay to identify small molecule antagonists of the progesterone receptor (PR) signaling pathway (AID 1346795; active = well fitted inhibition curve with a large enough effect in the signal ratio in the repeat runs, not every such curve was filed as active; the % refers to the signal ratio). In outline: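 Read-out is fluorescence from the LiveBLAzer B/G FRET substrate, cleaved by a UAS-controlled beta-lactamase in PR-UAS-bla HEK293T cells after 16 hr exposure to compound plus 1 nM promegestone (final), followed by 2 hr at room temperature.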
% is scaled to controls: 0 for no effect and ±100 for the full control effect.

Thyrotropin-releasing hormone receptor (Homo sapiens), sequence (P34981 whole entry, looked up): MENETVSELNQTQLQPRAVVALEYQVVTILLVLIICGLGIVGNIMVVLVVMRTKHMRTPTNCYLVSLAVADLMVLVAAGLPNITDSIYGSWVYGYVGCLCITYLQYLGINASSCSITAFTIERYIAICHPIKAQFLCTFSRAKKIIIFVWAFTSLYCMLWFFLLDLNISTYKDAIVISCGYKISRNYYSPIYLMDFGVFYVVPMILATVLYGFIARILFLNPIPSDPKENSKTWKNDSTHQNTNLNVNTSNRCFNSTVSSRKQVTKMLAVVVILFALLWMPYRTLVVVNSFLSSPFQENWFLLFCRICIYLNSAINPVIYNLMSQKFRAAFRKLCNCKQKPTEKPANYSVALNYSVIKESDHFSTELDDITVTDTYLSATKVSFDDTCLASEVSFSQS
Nuclear receptor subfamily 1 group I member 2 (Homo sapiens), sequence (O75469 whole entry, looked up): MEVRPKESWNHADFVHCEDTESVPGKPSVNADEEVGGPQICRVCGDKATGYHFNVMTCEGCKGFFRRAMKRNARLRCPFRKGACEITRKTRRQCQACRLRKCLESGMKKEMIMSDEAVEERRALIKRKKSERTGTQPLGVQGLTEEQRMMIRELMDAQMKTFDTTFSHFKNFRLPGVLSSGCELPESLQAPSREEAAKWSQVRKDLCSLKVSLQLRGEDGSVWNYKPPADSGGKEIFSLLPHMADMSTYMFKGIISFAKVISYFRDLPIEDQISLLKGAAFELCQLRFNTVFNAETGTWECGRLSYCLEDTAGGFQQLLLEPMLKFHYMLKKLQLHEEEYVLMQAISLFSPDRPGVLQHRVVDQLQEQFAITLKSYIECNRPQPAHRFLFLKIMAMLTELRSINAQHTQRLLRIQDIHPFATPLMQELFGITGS
Acetylcholinesterase (Homo sapiens), sequence (P22303 whole entry, looked up): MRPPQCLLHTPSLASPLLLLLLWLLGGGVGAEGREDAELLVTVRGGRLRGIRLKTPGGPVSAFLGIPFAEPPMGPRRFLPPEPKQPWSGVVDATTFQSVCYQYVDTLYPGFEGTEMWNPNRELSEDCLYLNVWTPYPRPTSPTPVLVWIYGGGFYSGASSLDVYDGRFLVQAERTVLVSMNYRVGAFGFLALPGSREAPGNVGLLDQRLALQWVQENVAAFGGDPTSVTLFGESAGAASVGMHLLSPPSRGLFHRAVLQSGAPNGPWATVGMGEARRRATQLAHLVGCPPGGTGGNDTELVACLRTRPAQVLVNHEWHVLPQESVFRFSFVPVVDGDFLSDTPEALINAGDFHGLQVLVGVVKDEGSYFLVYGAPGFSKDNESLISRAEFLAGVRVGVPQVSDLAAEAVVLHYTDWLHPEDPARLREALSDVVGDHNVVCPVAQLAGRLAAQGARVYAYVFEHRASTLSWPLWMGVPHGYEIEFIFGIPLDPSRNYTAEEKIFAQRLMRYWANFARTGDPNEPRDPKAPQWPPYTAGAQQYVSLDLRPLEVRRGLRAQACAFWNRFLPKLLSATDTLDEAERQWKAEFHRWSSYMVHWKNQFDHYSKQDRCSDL
Progesterone receptor (Homo sapiens), sequence (P06401 whole entry, looked up): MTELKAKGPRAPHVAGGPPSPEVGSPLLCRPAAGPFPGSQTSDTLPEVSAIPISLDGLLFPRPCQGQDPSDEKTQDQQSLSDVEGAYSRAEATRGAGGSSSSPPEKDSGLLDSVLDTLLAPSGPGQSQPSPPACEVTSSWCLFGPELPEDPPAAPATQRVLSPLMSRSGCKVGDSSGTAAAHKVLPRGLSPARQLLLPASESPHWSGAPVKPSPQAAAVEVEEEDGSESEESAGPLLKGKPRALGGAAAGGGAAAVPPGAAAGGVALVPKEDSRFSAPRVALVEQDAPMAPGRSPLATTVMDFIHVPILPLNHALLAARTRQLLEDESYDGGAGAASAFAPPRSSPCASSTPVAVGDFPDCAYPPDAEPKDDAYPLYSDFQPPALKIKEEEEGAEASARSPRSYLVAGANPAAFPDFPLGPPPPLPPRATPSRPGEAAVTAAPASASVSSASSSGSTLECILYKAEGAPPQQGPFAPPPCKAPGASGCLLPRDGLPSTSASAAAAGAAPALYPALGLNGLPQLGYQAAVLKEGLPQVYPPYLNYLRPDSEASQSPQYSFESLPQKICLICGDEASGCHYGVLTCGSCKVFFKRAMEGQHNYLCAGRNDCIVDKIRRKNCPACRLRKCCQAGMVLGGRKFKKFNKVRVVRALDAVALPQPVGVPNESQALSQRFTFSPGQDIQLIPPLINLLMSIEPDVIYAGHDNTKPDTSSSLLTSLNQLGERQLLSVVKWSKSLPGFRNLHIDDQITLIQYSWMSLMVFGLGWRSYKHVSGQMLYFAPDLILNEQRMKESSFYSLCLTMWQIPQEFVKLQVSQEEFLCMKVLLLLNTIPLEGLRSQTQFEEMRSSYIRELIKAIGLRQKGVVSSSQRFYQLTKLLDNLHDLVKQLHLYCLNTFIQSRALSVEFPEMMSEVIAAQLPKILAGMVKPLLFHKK
Nuclear receptor subfamily 1 group I member 2 (Rattus norvegicus), sequence (Q9R1A7 whole entry, looked up): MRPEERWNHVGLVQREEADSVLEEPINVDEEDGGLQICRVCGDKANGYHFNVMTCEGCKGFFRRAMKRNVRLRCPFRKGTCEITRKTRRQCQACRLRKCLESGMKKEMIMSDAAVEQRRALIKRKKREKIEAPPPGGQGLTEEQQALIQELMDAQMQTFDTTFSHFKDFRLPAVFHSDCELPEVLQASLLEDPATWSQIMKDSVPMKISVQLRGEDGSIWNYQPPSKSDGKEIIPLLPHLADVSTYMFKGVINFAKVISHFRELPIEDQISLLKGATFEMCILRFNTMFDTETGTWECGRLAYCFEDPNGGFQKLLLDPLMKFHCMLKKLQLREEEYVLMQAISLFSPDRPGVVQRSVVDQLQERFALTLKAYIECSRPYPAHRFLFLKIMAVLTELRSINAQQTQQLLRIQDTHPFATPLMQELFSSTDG

As for `c1ccc2c(c1)-c1cccc3cccc-2c13`, the Potency entry in [1], in experiment [2], in [3], in [4], in experiment [5] and in experiment [6] was “inactive” throughout. The Potency entry in experiment [8], in experiment [9], in experiment [10], in experiment [11] and in experiment [12] was “inactive” throughout. Moreover, in experiment [7], the compound was classed as inactive.

On to `c1ccc2sc(SNC3CCCCC3)nc2c1`, for which the Potency entry in experiment [1], in experiment [2], in [3], in [4], in experiment [5] and in [6] was “inactive” in each case. The Potency result in experiment [13], in experiment [8], in experiment [9], in experiment [10], in [11] and in experiment [12] was “inactive” each time. For the same compound, the Potency entry in [18] and in [19] was “inactive” throughout. For the same compound, the compound was called inactive in experiment [7], in experiment [14] and in experiment [17]. Besides, the Potency in experiment [15] is 60.4 µM (active) and 48.6 µM (active). Also, the max activation in [16] is 11.8%.

Regarding `CC(C)(C)N(NC(=O)c1ccc(Cl)cc1)C(=O)c1ccccc1`, the Potency in [1] is 4.83 µM (active); in experiment [10] it was 12.1 µM (active); in experiment [12] it was 12.1 µM (active). The Potency result in experiment [2], in experiment [3], in [4], in experiment [5], in [6] and in [13] was “inactive” each time. In addition, the Potency result in experiment [9], in experiment [11] and in experiment [19] was “inactive” each time. Further, the call in [7] and in experiment [14] was inactive.

As for `CCCCCCCCCCCCN(C)C`, the Potency result in [1], in experiment [2], in experiment [3], in experiment [4], in experiment [5] and in experiment [6] was “inactive” throughout. The Potency entry in experiment [13], in experiment [8], in experiment [9], in experiment [10], in experiment [11] and in [12] was “inactive” throughout. For the same compound, the Potency result in [15] and in [19] was “inactive” throughout. For the same compound, the outcome in [7] and in [14] was inactive.

`O=C([O-])c1ccccn1.O=C([O-])c1ccccn1.O=C([O-])c1ccccn1.[Cr+3]`: the Potency result in [1], in experiment [2], in experiment [3], in experiment [4], in [5] and in experiment [6] was “inactive” throughout. The Potency result in experiment [8], in [9], in experiment [10], in experiment [11], in [12] and in experiment [15] was “inactive” each time. In addition, the Potency entry in experiment [19] was “inactive”. For the same compound, the outcome in experiment [7] was inactive.

Consider `CC(C)C1(C)N=C(c2ncccc2C(=O)O)NC1=O` (centres undefined), for which the Potency result in [1], in [2], in experiment [4], in [5], in experiment [6] and in experiment [13] was “inactive” in each case. The Potency result in [8], in experiment [9], in [10], in experiment [11], in experiment [12] and in experiment [15] was “inactive” each time. Also, the Potency result in experiment [19] was “inactive”. Moreover, the outcome in experiment [7] and in experiment [14] was inactive.

For `N#CC(C#N)=Cc1ccc(O)c(O)c1`, the Potency result in experiment [1], in [2], in [20], in experiment [4], in experiment [5] and in [6] was “inactive” each time. Besides, the Potency entry in [13], in experiment [8], in experiment [9], in [11], in experiment [12] and in [15] was “inactive” throughout. Also, the Potency entry in experiment [19] was “inactive”. For the same compound, the compound was classed as inactive in experiment [7] and in experiment [14].

As for `NP(N)(=O)NC(=O)c1ccc(F)cc1`, the Potency result in experiment [1], in experiment [2], in experiment [3], in experiment [4], in experiment [5] and in experiment [6] was “inactive” each time. The Potency entry in experiment [13], in experiment [8], in [9], in [10], in experiment [11] and in experiment [12] was “inactive” in each case. Moreover, the Potency result in experiment [15], in experiment [18] and in experiment [19] was “inactive” in each case. Further, the call in experiment [7], in [14] and in experiment [17] was inactive. Moreover, in experiment [16], the max activation was 0.566%.
